From PubChem BioAssay
Active and inactive are the calls of the source.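 How the source made its calls, unless noted: active means mean z-score across replicates of 1.96 or higher in either the MELAS or the Rieske mutant cell line; inactive means the rest.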

Assays:
[1] = sensitizers of A549 cells to miR-34 induction, primary screen, imaging, A549 dox-inducible miR-34, nuclei and caspase counts (AID 1347080;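 active means compounds whose cell count with miR-34 switched on is under 0.7 times the count with it off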); conditions: A549 miR-34 inducible, Hoechst nuclei count, 48 h
[2] = survival rescue of mitochondrial mutant cells in low glucose, primary screen, MELAS cybrids, Rieske KO mouse fibroblasts, CellTiter-Glo (AID 1508586);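 further: z relative to plate mean and SD of compound and empty wells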
[3] = stronger effect = lower value, cell number ratio, induced over uninduced
[4] = measured here: relative caspase fold change +Dox/-Dox
[5] = measured here: total cells with miR-34 induction, stronger effect = lower value
[6] = measured here: total cells without miR-34 induction
[7] = MELAS cybrid survival, CellTiter-Glo 48 h, stronger effect = higher value
[8] = Rieske KO mouse fibroblast survival, CellTiter-Glo 72 h
Further: test concentration not given here.

| Structure (SMILES) | fold change [1, 3] | fold change [1, 4] | cell count [1, 5] | cell count [1, 6] | z-score [2, 7] | z-score [2, 8] |
| --- | --- | --- | --- | --- | --- | --- |
| COc1cc(OC)c(C=CS(=O)(=O)Cc2ccc(OC)c(NCC(=O)O)c2)c(OC)c1 | 1.02 (inactive) | 0.641 | 1610 | 1580 | 0.468 (inactive) | -0.375 |
| CCOC(=O)c1ccc(N2NC(=O)C(=Cc3ccc([N+](=O)[O-])o3)C2=O)cc1 | 0.912 (inactive) | 0.455 | 7420 | 8150 | -0.255 (inactive) | -2.84 |
| COc1ccc(CC(NC(=O)C(C)NC(=O)CN2CCOCC2)C(=O)NC(Cc2ccccc2)C(=O)[C@]2(C)CO2)cc1 (some centres not stated) | 1.43 (inactive) | 1 | 990 | 690 | -0.544 (inactive) | -7.62 |
| Cc1[nH]c(C=C2C(=O)Nc3ccc(S(=O)(=O)Cc4c(Cl)cccc4Cl)cc32)c(C)c1C(=O)N1CCCC1CN1CCCC1 (configuration not stated) | 0.833 (inactive) | 1.46 | 4270 | 5130 | -0.699 (inactive) | 0.101 |
| C[C@]12CCC(O)CC1=CCC1C2CC[C@]2(C)C(n3cnc4ccccc43)=CCC12 (some centres not stated) | 0.927 (inactive) | 0.715 | 7740 | 8340 | -0.32 (inactive) | -0.165 |
| CCN1CCN(Cc2ccc(-c3cc4c(NC(C)c5ccccc5)ncnc4[nH]3)cc2)CC1 (configuration not stated) | 1.04 (inactive) | 0.932 | 3430 | 3280 | -0.0772 (inactive) | 0.518 |
| OCC(O)C(O)CO (configuration not stated) | 0.967 (inactive) | 0.463 | 8430 | 8720 | -0.193 (inactive) | -0.162 |
| O=C(C=Cc1ccc(O)c(O)c1)OC1C[C@@](O)(C(=O)O)CC(O)C1O (some centres not stated) | 0.936 (inactive) | 0.802 | 8020 | 8570 | -0.38 (inactive) | -0.0852 |
| NC1CCCN(c2c(C=C3SC(=O)NC3=O)cccc2-c2ccccc2)C1 (configuration not stated) | 0.91 (inactive) | 0.316 | 8290 | 9110 | -0.282 (inactive) | 0.224 |
| O=C(O)C1OC(Oc2cc3oc(-c4ccccc4)cc(=O)c3c(O)c2O)C(O)C(O)C1O (configuration not stated) | 0.916 (inactive) | 1.12 | 7800 | 8520 | -0.174 (inactive) | 0.279 |
| C#CCC(Cc1cnc2nc(N)nc(N)c2n1)c1ccc(C(=O)NC(CCC(=O)O)C(=O)O)cc1 (configuration not stated) | 1.12 (inactive) | 0.784 | 2390 | 2130 | -0.188 (inactive) | 0.624 |
| CN1[C@@H]2CC(OC(=O)C(CO)c3ccccc3)C[C@H]1[C@@H]1O[C@H]12 (some centres not stated) | 0.946 (inactive) | 0.844 | 9480 | 10000 | -0.356 (inactive) | 0.736 |
| CC(=NNC(=S)N1CCC1)c1ccccn1 | 0.887 (inactive) | 0.742 | 1950 | 2200 | 7.64 (active) | -5.36 |
| COc1cc2ncnc(Sc3nnc(C)s3)c2cc1OC | 0.954 (inactive) | 0.244 | 5380 | 5640 | 2.8 (active) | 1.21 |
| CC(C)OC(=O)C(C)N[P@](=O)(OCC1OC(n2ccc(=O)[nH]c2=O)[C@](C)(F)C1O)Oc1ccccc1 (some centres not stated) | 0.909 (inactive) | 0.639 | 9560 | 10500 | -0.378 (inactive) | 0.864 |
| CC(C)N(CCC(c1ccccc1)c1cc(CO)ccc1O)C(C)C (configuration not stated) | 0.934 (inactive) | 1.04 | 9810 | 10500 | -0.366 (inactive) | 0.299 |
| CC1C=CC=CC=CC=CC=CC=CC=CC(OC2OC(C)C(O)C(N)C2O)CC2O[C@@](O)(CC(O)CC(O)C(O)CCC(O)CC(O)CC(=O)OC(C)C(C)C1O)CC(O)C2C(=O)O (some centres not stated) | 0.819 (inactive) | 1.3 | 6680 | 8160 | -0.196 (inactive) | 0.383 |
| CC(=Cc1ccc(C(=O)O)cc1)c1ccc2c(c1)C(C)(C)CCC2(C)C | 0.986 (inactive) | 0.781 | 8250 | 8370 | -0.023 (inactive) | -0.2 |
| O=c1[nH]c(=O)n(C2CC(O)C(CO)O2)cc1C(F)(F)F (configuration not stated) | 1.15 (inactive) | 0.574 | 1670 | 1450 | -0.198 (inactive) | -0.513 |
| CC1(C)S[C@@H]2C(NC(=O)C(C(=O)O)c3ccccc3)C(=O)N2C1C(=O)O (some centres not stated) | 0.89 (inactive) | 0.816 | 8430 | 9470 | -0.386 (inactive) | -0.157 |
| CC1C[C@@H]2[C@@H](C(O)C[C@@]3(C)[C@H]2CC[C@@]3(O)C(=O)CO)[C@@]2(C)C=CC(=O)C=C12 (some centres not stated) | 0.787 (inactive) | 1.42 | 5500 | 6980 | -0.489 (inactive) | -0.516 |
| CC(C)(C)OC(=O)NC1CCCCCC=CC2C[C@@]2(C(=O)NS(=O)(=O)C2CC2)NC(=O)C2CC(OC(=O)N3Cc4cccc(F)c4C3)CN2C1=O (some centres not stated) | 0.897 (inactive) | 1.55 | 6840 | 7630 | -0.451 (inactive) | 0.469 |
